Source: PubChem (National Center for Advancing Translational Sciences (NCATS))
Shiga inhibitor: blocks Shiga toxin action in Vero cells | inhibition, % at 38.7 µM | AID 2315 | hit rate 9.2% among 290,000 | Vero cells, Shiga toxin protein synthesis inhibition reporter; in the data active means inhibition mostly above about 28%, no sharp cut-off; inactive means mostly below about 43%; further: 0% is about no effect
Cycloheximide cs: counter-screen hit for Shiga toxin inhibitors, cycloheximide; max response, %; hit rate 12% among 300,000; cell reporter, cycloheximide protein synthesis inhibition counterscreen; AID 2314; in the data active means max response mostly above about 13%, no sharp cut-off; inactive means mostly below about 14%; further: read at 38.3 µM for the half of the compounds with a filed dose; 0% is about no effect
NS1 inh: influenza NS1 inhibition; Potency, µM (highest dose often 46.1 µM), for inactives: at the top dose activity, positive = more growth; hit rate 0.4% among 270,000; AID 2326; calls by dose curve; further: potency means the concentration at half of the fitted maximal effect; actives are rising curves; nearly all actives have a fitted effect of over 50% in size
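OD600 was taken as the measure of yeast growth restored by compound in an NS1-expressing S. cerevisiae strain. Cells had been washed out of glucose medium and diluted 1:100 into galactose -URA medium, pH 6.0.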
Pf growth 96h: P. falciparum growth inhibition at 96 hours | P. falciparum luciferase reporter growth, 96 h | Potency, µM (top dose mostly 28.7 µM), without a hit: top-dose activity change, negative = inhibition, usual class: inhibitors | hit rate 6.9% among 320,000; further: potency means the concentration at half of the fitted maximal effect; on the % scale 0 is the no-effect control and ±100 the full control effect
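Luminescence readout: decreased luciferase signal marks inhibited growth of reporter-expressing P. falciparum in infected red cells (2% hematocrit, 0.05% parasitemia final), exposed to compound two generations (96 h, 37 C, 5% CO2).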
Sm TGR block: blocks Schistosoma mansoni thioredoxin glutathione reductase; Q962Y6; purified TGR, DTNB reduction, TNB absorbance 405 nm; Potency, µM (top dose mostly 114 µM), inactives show top-dose activity change, negative = inhibition, most hits filed as inhibitors; hit rate 3% among 360,000; AID 485364; further: potency means the concentration at half of the fitted maximal effect; on the % scale 0 is the no-effect control and ±100 the full control effect; nearly all actives have a fitted effect of over 60% in size
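First, TGR (20 nM dispensed) and NADPH were mixed with compound. Second, a 15 min room-temperature incubation followed. Third, further NADPH and then DTNB were added to start the reaction. Finally, TNB absorbance was monitored kinetically.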
Pf growth 48h: P. falciparum growth inhibition at 48 hours (one generation); Potency, µM (series often up to 28.7 µM), for the others: at the highest dose activity change, negative = inhibition, actives largely listed as inhibitors; AID 504832; P. falciparum luciferase growth in erythrocytes, 48 h; hit rate 5.9% among 310,000; further: potency means the concentration at half of the fitted maximal effect; on the % scale 0 is the no-effect control and ±100 the full control effect
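Here the parasites carry a stable luciferase gene and grow inside erythrocytes in Albumax-based RPMI medium with compound for one erythrocytic cycle. Activity is scored as loss of luminescent signal.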
* hit, by the source's call; ? = inconclusive; . = not tested or not shown; [ ] = dose if it differs, or a comment. A selection: hits, their analogues and other compounds. The true share with any hit is near 21%. Unless noted, the call rests on the fitted dose curve; in most records, active means well fitted curve in the direction sought with a large enough effect; inconclusive means small, poorly fitted or top-dose-only effect, or another doubt; inactive means no such curve, though single readings can be large; an effect the other way counts as inactive or inconclusive.

SMILES	Shiga inhibitor	Cycloheximide cs	NS1 inh	Pf growth 96h	Sm TGR block	Pf growth 48h
Cc1cc(C)c(C)c(OCC(=O)O/N=C(\N)c2cccnc2)c1	0	6	6%	?	10%	21%
CCc1ccccc1N(C)S(=O)(=O)c1ccc2[nH]cc(C(=O)NCCOC)c(=O)c2c1	.	.	.	.	9%	.
CCCOc1ccc(-c2nnc(-c3ccncc3)o2)cc1	84*	21*	-5%	?	0%	129%
CCOC(=O)C1C(=O)N(C(=O)c2ccc(OC)cc2)CC1c1ccccc1 (configuration not stated)	16	9.6*	1%	.	4%	23%
CCc1ccc(Nc2n[n+](C)c(-c3ccncc3)s2)cc1	11	10	-66%	?	12%	9%
CC1(C)CCC(=O)N2CC[C@H]3C[C@H](OC(=O)Nc4ccc5c(c4)OCO5)C[C@@H]1[C@H]32	23*	20*	-5%	115%	-24%	23%
O=C(Cc1ccc(Br)cc1)NC1CCCCC1	20	22*	-10%	69%	?	.
Cc1cc(CNC(=O)c2cccc(OC3CCN(S(=O)(=O)N(C)C)CC3)c2)on1	128*	64*	-7%	?	10%	-6%
COc1ccc(CCNC(=O)CCc2ccc(S(=O)(=O)NCC(C)C)cc2)cc1	-3	-4	-5%	?	0%	-18%
COc1cc2c(cc1OC)C1(CCCC1)CNC2c1cccc([N+](=O)[O-])c1 (configuration not stated)	-26	-13	-1%	3.3µM*	?	?
CC(C)(C)c1ccc(-c2nc(-c3ccncc3)no2)cc1	63*	32*	-17%	?	-3%	42%
COc1ccc(N2CCN(C(=O)C(=O)c3c[nH]c4ccccc34)CC2)cc1	-5	0	-2%	?	-5%	7%
Cc1cc(N2CCCC2=O)cc(C)c1CN1C(=O)c2ccccc2C1=O	15	27*	2%	.	-6%	18%
COCCNC(=S)NN=C1CCCCC1	-15	11	.	7%[5.75 µM]	-20%	-2%
COc1ccccc1/C=C1/C(=O)N(c2ccccc2)N=C1C	-2	-3	5%	?	3%	-6%
CCN(CC)S(=O)(=O)c1ccc2oc(SCC(=O)Nc3cc(C)on3)nc2c1	.	.	.	2.1µM*	5%	?
COC(=O)C1=NN(C(=O)c2ccc(C)cc2)C(O)(c2ccc(Cl)cc2)C1 (configuration not stated)	3	-1	-84%	51%	8%	2%
CSc1nc(NCCCO)c2c3c(sc2n1)CN(C)CC3	-2	0	-2%	5.2µM*	-16%	?
c1ccc(-c2cc(N3CCOCC3)nc3ccccc23)cc1	-26	-1	-52%	-9%	3%	3%
Cc1cc2nc(NCCCO)n(CC(=O)c3cc(C(C)(C)C)c(O)c(C(C)(C)C)c3)c2cc1C	.	.	.	-3%	-15%	?
COc1ccc(N=c2cc(-c3ccc(O)cc3)oc3ccccc23)cc1	12*	42*	-29%	?	-1%	3.3µM*
Cc1noc(NC(=O)c2ccc(Cl)cc2)c1Cl	66*	44*	.	-13%	-10%	-27%
CC(C)(C)c1ccc(C(=O)N/C(=C\c2cccs2)C(=O)N2CCOCC2)cc1	-12	-5	9%	-2%	-8%	-1%
CCCN1C(=O)C2(c3ccccc31)c1c(oc3cc(C)c(C)cc3c1=O)C(=O)N2CCCOC (configuration not stated)	.	.	.	.	4%	.
O=C(c1ccccc1)c1cc2ccccc2oc1=O	60*	37	-7%	62%	0%	89%
SMILES	Shiga inhibitor	Cycloheximide cs	NS1 inh	Pf growth 96h	Sm TGR block	Pf growth 48h
Cc1ccc(C2C(/C=C3/SC(=S)NC3=O)=C(c3cccs3)Oc3ccccc32)cc1 (configuration not stated)	-7	-3	12%	9.3µM*	-21%	.
CCOC(=O)c1sc(NC(=O)c2cccc(S(=O)(=O)N3c4ccccc4CC3C)c2)cc1C (configuration not stated)	8	12	22%	?	1%	2.9µM*
O=C(CSc1ccc2nnc(-c3cccs3)n2n1)N1CCCC1	2	3	.	?	-13%	8%
COc1ccccc1CC(=O)Nc1nc(-c2ccc(F)c(F)c2)cs1	44*	26*	-49%	?	5%	?
COCCn1c(C)cc(C(=O)COC(=O)c2cc3c(s2)CCC3)c1C	95*	30*	2%	30%[5.75 µM]	-28%	27%
CCCCC(=O)Nc1nn(CCC)c2nc3ccccc3cc12	-6	-3	-4%	?	-1%	12µM*
